Whole data set: some 39,000 sequences, median “fluorescence intensity (a.u.)” near 4,300, cut for the highest 2% near 39,000. Only a selection was taken, and the highest values are over-represented in it overall.

Data on 42 sequences can be found in PMC7819943, “Rice protein-binding microarrays: a tool to detect cis-acting elements near promoter regions in rice”.

The assay deals with T1, OsSMF1 (Oryza sativa, UniProt Q6ZLB0 1-436).
T1 sequence: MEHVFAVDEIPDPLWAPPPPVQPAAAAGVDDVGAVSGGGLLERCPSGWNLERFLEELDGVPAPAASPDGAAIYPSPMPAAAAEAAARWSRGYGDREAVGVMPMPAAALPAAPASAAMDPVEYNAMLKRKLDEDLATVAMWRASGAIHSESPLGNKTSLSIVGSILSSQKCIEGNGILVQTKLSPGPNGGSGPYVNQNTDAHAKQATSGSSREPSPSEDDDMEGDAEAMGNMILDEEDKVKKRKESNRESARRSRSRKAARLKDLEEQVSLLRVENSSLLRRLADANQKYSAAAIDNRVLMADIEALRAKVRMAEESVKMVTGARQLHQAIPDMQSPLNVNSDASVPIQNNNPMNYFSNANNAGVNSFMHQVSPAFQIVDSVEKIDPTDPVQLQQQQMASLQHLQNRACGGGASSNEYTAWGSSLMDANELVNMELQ
Description: protein-binding microarray (RPBM); PBS, 2% BSA, 51.3 ng/ul salmon testes DNA, 50 uM zinc acetate, 200 nM TF, 25 C, 1 h; high values mean tight binding. To be noted: protein: recombinant; tags: N-terminal polyhistidine and DsRed monomer fusion (pET32a); chain copies: 2; label: CyDye5-dUTP incorporated in the synthesized complementary strand; 3' TTTTT single-stranded linker to array surface; dsDNA, one strand shown. The essentials:
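An Axon 4000B scanner gave the binding signal as per-feature fluorescence intensity in arbitrary units. This followed washing of a custom Agilent array that had been incubated for 1 h at 25 °C with 200 nM protein in PBS, 2% BSA, salmon testes DNA and 50 µM zinc acetate. The proteins were transcription factors fused at the N-terminus to polyhistidine and DsRed, expressed in E. coli BL21-CodonPlus and purified on Ni–NTA.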
With “AGCAAACATAATTAACATATATATAATAAAGCTCAAAGAGCGGAGTCACCTAGTGCAG”, the binding signal was 3780 fluorescence intensity (a.u.). Then “GTCGGCCCATGAATATGCTGACGTCACTTTTGAGCCCACTCGGAGTCACCTAGTGCAG”, with 36600 fluorescence intensity (a.u.); and “CATTTGTTTTATTTTAGCATTTGTCACTTACATGTGGGACCGGAGTCACCTAGTGCAG”, with 3180 fluorescence intensity (a.u.).

Turning to “CTCCGATACGTATCCCGTACGTATCGCTATTTACTTCGATCGGAGTCACCTAGTGCAG”, the binding signal was 4930 fluorescence intensity (a.u.).

With “GCCCGTGCCAGGGCTGCTACCTCGGCACACTGGCCGGCACCGGAGTCACCTAGTGCAG”, the binding signal was 3350 fluorescence intensity (a.u.). To “TAGGTTAGTGGTGGCTGGGTCGTCACGTCATTGCATTGCACGGAGTCACCTAGTGCAG” belongs 3270 fluorescence intensity (a.u.); to “GCGGGCGCACGGGTGGGTGGTGTTCTGGGGCGGAGGCAGCCGGAGTCACCTAGTGCAG”, 3310 fluorescence intensity (a.u.). On to “TTTCCCTGATAATAATAACCGACACGCGTAAGCTCTTGAACGGAGTCACCTAGTGCAG”, for which the binding signal was 3360 fluorescence intensity (a.u.). To “CCAGTTAGGCCCACGAGTAGGTGGAACGACCACCTCACGGCGGAGTCACCTAGTGCAG” belongs 3710 fluorescence intensity (a.u.); to “ATATGGCCTTCGGTGGTATCCACGTAGAGCTTTACGTTAACGGAGTCACCTAGTGCAG”, 4810 fluorescence intensity (a.u.). Then “ACTACAAATAGATCGAACAGAAACAGAGCATCACGACGACCGGAGTCACCTAGTGCAG”, with 40300 fluorescence intensity (a.u.); and “TCTGGACCACATAAACGAGAGAGAGAGAGAAGTCCAAGCCCGGAGTCACCTAGTGCAG”, with 47900 fluorescence intensity (a.u.). Then “ATAACCGCCCTAATTTACTTTAGCATACGTGGAGTACAAGCGGAGTCACCTAGTGCAG”, with 6900 fluorescence intensity (a.u.).

“CAAATACTACATCACACAGGTCAGCAGAAATTTCACTCTTCGGAGTCACCTAGTGCAG”: the binding signal is 4100 fluorescence intensity (a.u.).

Take “GATTTGCTTACATGAATAAGGTTGATTTGCATCGGCAAGACGGAGTCACCTAGTGCAG”: the binding signal is 4000 fluorescence intensity (a.u.). To “GCGCGCCACGCCACGCCACGCGCCCACGCCTCGCCTCGCCCGGAGTCACCTAGTGCAG” belongs 10000 fluorescence intensity (a.u.).

As for “AAACTGAAGGGTATTTTCACAAAATTTCCTTTTCTTTCTCCGGAGTCACCTAGTGCAG”, the binding signal was 6620 fluorescence intensity (a.u.). To “CGAGGTTGCCCCTCCCCTCTCCTACGTGGTCGTGCCCCAACGGAGTCACCTAGTGCAG” belongs 5410 fluorescence intensity (a.u.); to “TGTAAGCATCAGCATGTCAAGGTTAACACCTCACTATCTCCGGAGTCACCTAGTGCAG”, 4630 fluorescence intensity (a.u.). Take “TGCGATTGATTCGGTATTAGAGCCTGCATACGTGTCATCTCGGAGTCACCTAGTGCAG”: the binding signal is 22100 fluorescence intensity (a.u.). Regarding “CTCATGATGGCTTTATCAATATCAAGATTTGATGACTCAGCGGAGTCACCTAGTGCAG”, the binding signal was 15400 fluorescence intensity (a.u.). Turning to “GCGGTAGCCAAGCCTGCCACGTCAGCTCTCGCGCAACGTCCGGAGTCACCTAGTGCAG”, the binding signal was 34600 fluorescence intensity (a.u.). “CCCAGCCCGGCGTCCCCTTCTCGGCTTCCTCCTCCACCATCGGAGTCACCTAGTGCAG”: the binding signal was 4100 fluorescence intensity (a.u.). To “ATATAGCATGTCAAGATATTTGGGTGATATGTACTATGTACGGAGTCACCTAGTGCAG” belongs 4580 fluorescence intensity (a.u.); to “CGCACCCGCACAGCACCACACCACCTGCCTAGCGCCAAGCCGGAGTCACCTAGTGCAG”, 3560 fluorescence intensity (a.u.). Then “CATCCATCCGGTCAAAGCAGCCGGCCACGTGGCGTGTCCCCGGAGTCACCTAGTGCAG”, with 28100 fluorescence intensity (a.u.); and “CTGCAGTACAACAAACATGATAGTACTTGAAATCATCTTGCGGAGTCACCTAGTGCAG”, with 27400 fluorescence intensity (a.u.); and “TGTCACGAAAATCTTAATATTCATTTGGAGAAAAGAACGGCGGAGTCACCTAGTGCAG”, with 49000 fluorescence intensity (a.u.). Then “AAACCCAATCCAGTTAGGAATAGAACATTAGATATCCAACCGGAGTCACCTAGTGCAG”, with 3940 fluorescence intensity (a.u.); and “ATCGCCCCGCTGACCGCCTCCTCCCGCGGCTGTCCGAGCGCGGAGTCACCTAGTGCAG”, with 41300 fluorescence intensity (a.u.). Regarding “CGAAGTCGTGCTGCGCTCCGACTCAGCTGCATCGTCACTCCGGAGTCACCTAGTGCAG”, the binding signal is 5960 fluorescence intensity (a.u.). Then “GATGCAAAGAGAGCTACTAGCTGAGTTGGATGGAATTAACCGGAGTCACCTAGTGCAG”, with 5550 fluorescence intensity (a.u.); and “GATAAATATAGGAATGTTTATAATACTAAATTAATTTAATCGGAGTCACCTAGTGCAG”, with 28300 fluorescence intensity (a.u.).

For the sequence “ACGGTAGGAGCTGCAGCGGTCGGGGTGGGAGCAGGGGTCGCGGAGTCACCTAGTGCAG”, the binding signal is 3440 fluorescence intensity (a.u.). For “CCCCGCTTCGCCGCCGGCCGCCTCTCTCTTCTCAAGAGTCCGGAGTCACCTAGTGCAG”, the binding signal was 3340 fluorescence intensity (a.u.). To “TTCTTCTTGGTGGTGGTGGGGCCTGGAAACTATGTGACTTCGGAGTCACCTAGTGCAG” belongs 4270 fluorescence intensity (a.u.); to “GCGTGGCCACATCAGCCTCCTCTCTCCCTTCCTCATCTCTCGGAGTCACCTAGTGCAG”, 14700 fluorescence intensity (a.u.). Then “TTGTCCGATGTGGCAGTTGAGTCAGCATGAGACCCACGTACGGAGTCACCTAGTGCAG”, with 14200 fluorescence intensity (a.u.); and “ATGAGTGTGAGTGTGGCATGCGTGCATGTGTAATAGTAAACGGAGTCACCTAGTGCAG”, with 3480 fluorescence intensity (a.u.). To “CCTTAAATTTTCCTAAATCCTTACCTACCGTCATTCTCTCCGGAGTCACCTAGTGCAG” belongs 47400 fluorescence intensity (a.u.); to “ATACCGGTGCGTTACAACGAGGTGAATGTTATTTTAATTTCGGAGTCACCTAGTGCAG”, 25200 fluorescence intensity (a.u.); to “GCTCCCTCAGCCGTGGCACGTGTTCACAAGCCGTGACCAGCGGAGTCACCTAGTGCAG”, 4570 fluorescence intensity (a.u.).
